Screens (PubChem)
Rows were chosen to be rich in hits. Some 19% of all compounds tested hit in one or more screens of this group.
IL1B secr inh: inhibitors of inflammasome signaling (IL-1 beta secretion); THP-1 LPS/ATP IL-1B secretion, AlphaLISA, 16 h; stronger effect = lower value; activity change, % at 57.5 µM; 4.7% of 360,000 active; in the data active = activity change below about -50%; inconclusive = mostly about -30% to -49%
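Secreted IL-1B measured by AlphaLISA bead assay after 16 h compound exposure of THP-1 cells; compounds (final up to 57.5 uM) added 1 h before LPS (250 ng/mL) and ATP (1.25 mM) stimulation; lower signal means less secretion.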
TDP1 cell noCPT: qHTS for Inhibitors of human tyrosyl-DNA phosphodiesterase 1 (TDP1): qHTS in cells in absence of CPT; AID 686978, 2013; 15% of 420,000 active; DT40 Tdp1-/- hTDP1 cells, no CPT, ATP luminescence, 48 h; Potency, µM (highest dose often 46.2 µM), inactives show at the highest dose activity change, negative = growth inhibition, usual class: inhibitors; note: potency is the fitted concentration of half-maximal effect; nearly all actives have a fitted effect of over 55% in size
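Chicken DT40 Tdp1-/- cells complemented with human TDP1, screened without camptothecin (DMSO vehicle only), 400 cells/well. Compounds pin-transferred, cells incubated at 37 °C for at least 48 hr. Growth read as ATP-dependent luminescence (CellTiter-Glo, 30 min at RT).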
HT1080-NT tox: kills 2HG-producing HT-1080-NT fibrosarcoma cells; HT-1080-NT fibrosarcoma viability, CellTiter-Glo ATP luminescence, 48 h; Potency, µM (top dose mostly 46.1 µM), inactives show at the highest dose activity, negative = less viability, actives largely listed as cytotoxic; 1.6% of 360,000 active;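 note: NT is the 2HG producing partner of a matched IDH1 knockdown line; potency is the fitted concentration of half-maximal effect; 0% = DMSO-treated cells and -100% = media-only wells without cells; nearly all actives have a fitted effect of over 55% in size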
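A 48-hour cytotoxicity screen used HT-1080-NT cells plated 2 hours before compound delivery. ATP-based CellTiter-Glo luminescence measured viability, normalized to DMSO and no-cell controls.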
ELG1 DNA repair: inhibitors of ELG1-dependent DNA repair in HEK293T cells; Potency, µM (series often up to 46.1 µM), for inactives: at the top dose activity change, negative = inhibition, usual class: inhibitors; HEK293T ELG1-luciferase reporter, luminescence, 16 h; DNA damage induced by 5-fluorouridine; 2.3% of 330,000 active; note: potency is the fitted concentration of half-maximal effect; nearly all actives have a fitted effect of over 55% in size
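Reporter activity after DNA damage by 5-fluorouridine is monitored. Compound-treated cells incubate 16 hr at 37 °C, then ONE-Glo is added for 30 min before luminescence reading.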
DT40 TDP1 CPT: DT40-hTDP1 cell growth loss with CPT; chicken DT40 Tdp1-/-;hTDP1 cells + 20 nM CPT, ATP luminescence, 48 h; 12% of 420,000 active; Potency, µM (titrated, usually from 46.2 µM), for the others: top-dose activity change, negative = growth inhibition, hits mostly inhibitors; note: potency is the fitted concentration of half-maximal effect; nearly all actives have a fitted effect of over 55% in size
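Chicken DT40 Tdp1-/- cells stably complemented with human TDP1 were seeded at 400 cells/well in medium containing 20 nM camptothecin, exposed to pin-transferred compounds, and grown at 37 °C for at least 48 hr. Viability was read as ATP luminescence.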
HT1080 IDH1KD tx: toxicity to HT-1080 IDH1 knockdown cells (counter line); HT-1080 IDH1 knockdown viability, ATP luminescence, 48 h; Potency, µM (top dose mostly 46.1 µM), without a hit: at the top dose activity, negative = toxicity, actives largely listed as cytotoxic; 2% of 360,000 active;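 note: potency is the fitted concentration of half-maximal effect; 0% = DMSO wells and -100% = cell-free medium wells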
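HT-1080-IDH1KD cells (IDH1 knocked down), 750/well in RPMI with 5% FBS, treated with compound 48 h at 37 degrees C. Viability by CellTiter-Glo luminescence, normalised to DMSO and no-cell wells; concentration-response curves classed.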
* hit, by the source's call; i = inactive; u = inconclusive; x = no result shown; [ ] = remark or other dose. Unless noted, calls come from the whole dose curve; as a rule, active = well fitted curve in the direction sought with a large enough effect; inconclusive = small, poorly fitted or top-dose-only effect, or another doubt; inactive = no such curve, though single readings can be large; an effect the other way counts as inactive or inconclusive. Unless noted, % is set by controls: 0 for no effect and ±100 for the full control effect.

SMILES	IL1B secr inh	TDP1 cell noCPT	HT1080-NT tox	ELG1 DNA repair	DT40 TDP1 CPT	HT1080 IDH1KD tx
CN(C)c1ccc(C=NNC(=S)Nc2ccc(F)cc2)cc1	u	4.6µM*	-5%	x	3.7µM*	-28%
O=C(NCc1ccc(OC(F)(F)F)cc1)c1cccc2c1C(=O)c1ccc(N3CCCCC3)cc1S2(=O)=O	3	-14%	0%	14%	-6%	3%
CC(C)CN1CCCC2(CCN(S(=O)(=O)c3ccccc3)CC2)C1	x	-18%	x	x	6%	x
CSCCC(C(=O)Nc1c(C)cccc1C)N(Cc1ccccc1)Cc1ccccc1 (stereo unspecified)	-24	u	u	x	u	u
CCN(C(=O)COC(=O)COc1ccccc1Cl)c1c(N)n(Cc2ccccc2)c(=O)[nH]c1=O	18	17%	9%	17%	-21%	2%
O=C(c1cccc(Cl)c1)c1nn(-c2ccccc2)c(=O)cc1C(F)(F)F	-102*	u	u	u	16µM*	u
Cc1nn(C)c2c1c(C(F)(F)F)cc(=O)n2C(C)C(=O)NCCC(C)C (stereo unspecified)	x	u	x	x	16µM*	x
Cc1c(C(=O)NN)nn(-c2ccc(F)cc2)c(=O)c1C#N	24	18%	-14%	16%	1%	-16%
CC(=O)[C@H]1CC[C@H]2[C@@H]3CCC4=CC(=O)CC[C@]4(C)[C@H]3[C@H](O)C[C@]12C	-7	16µM*	33%	u	u	9%
Cc1ccc(C(=O)/C=C/c2ccc3c(c2)OCCO3)c(O)c1	-93*	u	-18%	u	u	-19%
Cc1cccc(-c2noc(-c3ccc(N4CCN(C)CC4)c([N+](=O)[O-])c3)n2)c1	x	23µM*	x	x	u	x
CN(CC(=O)Nc1ccc(N2CCOCC2)cc1)C(=O)CC(c1ccccc1)c1ccccc1	-5	-18%	-8%	-18%	-17%	-4%
O=C(Nc1cccc(Cl)c1Cl)c1cc(S(=O)(=O)NCCc2ccccc2)ccc1F	-6	u	-6%	-13%	u	-1%
c1ccc(OCCn2cnc3ccccc32)cc1	-4	u	3%	u	u	16%
COc1cc(C(=O)NC(c2ccccc2)c2ccccc2)cc(Cl)c1OC	0	-23%	7%	-12%	-4%	7%
COc1ccccc1C(=O)NC(=O)Nc1cccc(Cl)c1	-3	u	-9%	u	-7%	1%
CCCNC(=O)c1cc(C2CCCN(S(=O)(=O)c3cccs3)C2)on1 (stereo unspecified)	15	u	2%	x	u	14%
CC(NC(=O)COC(=O)c1c[nH]c2ccccc12)c1ccccc1 (stereo unspecified)	-25	u	-2%	u	-21%	-5%
CCCN(CCC)C(=O)C1CCCN(S(=O)(=O)c2cc(Br)cc3c2N(C(=O)CC)CC3)C1 (stereo unspecified)	x	21µM*	x	x	u	x
CCOc1ccc(NC(=O)c2ccc3c(=O)n4c(nc3c2)CCCCC4)cc1	24	u	11%	-25%	u	0%
CCC(=O)N1N=C(c2cccs2)CC1c1ccc(C)cc1 (stereo unspecified)	-8	u	7%	9%	u	7%
Cc1ccc(OCc2nc3ccccc3n2C(C(=O)Nc2c(C)cccc2C)C2CC2)cc1 (stereo unspecified)	-18	u	u	x	u	u
COc1cc(C(C)=O)ccc1OCC(=O)Nc1cc(C)on1	-3	-10%	0%	u	-5%	13%
Cc1nc(-n2nc(C)c(Cc3ccccc3Cl)c2C)sc1C(=O)Nc1ccccc1F	x	-20%	x	x	-13%	x
C=CCn1cccc(C(=O)Nc2ccc(C)cc2)c1=O	0	-9%	-5%	u	-23%	-8%
SMILES	IL1B secr inh	TDP1 cell noCPT	HT1080-NT tox	ELG1 DNA repair	DT40 TDP1 CPT	HT1080 IDH1KD tx
O=C(COc1ccc([N+](=O)[O-])cc1)NCC(c1cccs1)N1CCOCC1 (stereo unspecified)	-24	u	0%	4%	-12%	1%
CN(C)S(=O)(=O)c1cccc(-c2nn(-c3ccccc3)cc2/C=C(\C#N)c2nc3ccccc3[nH]2)c1	-3	5.8µM*	-1%	2.6µM*	5.2µM*	3%
O=C(c1nn2c(C(F)(F)F)cc(-c3cccs3)nc2c1Cl)N1CCCc2ccccc21	-1	12µM*	-12%	u	16µM*	-24%
Cc1noc(C)c1COC(=O)CCN1c2ccccc2Sc2ccccc21	-16	21µM*	1%	u	u	-8%
Cc1ccc(C(=O)NCCNS(=O)(=O)c2ccccc2[N+](=O)[O-])cc1	3	2%	8%	-25%	9%	9%
O=C(NC1CCCC1)C1C(c2ccc(C(F)(F)F)cc2)=Nc2ccccc2N1C(=O)c1ccco1 (stereo unspecified)	9	u	u	x	16µM*	u
O=C(c1cccs1)N1CCN(C(=O)c2cccs2)C1=S	-95*	5.8µM*	u	x	5.8µM*	21µM*
Cc1ccc([N+](=O)[O-])cc1NC(=O)c1ccc(C(C)(C)C)cc1	u	13µM*	u	u	u	-14%[9.24 µM]
CCC1(C)Cc2ccccc2-c2[nH][nH]c(=O)c21 (stereo unspecified)	-8	-21%	-1%	u	1%	-2%
COc1c(Cl)cc(C(=O)Nc2ccccc2-c2ccccc2)cc1Cl	u	29µM*	0%	10%	u	8%
CC(C)Oc1ccc(S(=O)(=O)N2CCOCC2)cc1NC(=O)Cc1ccsc1	-7	u	-3%	u	21µM*	-1%
COc1ccccc1CNC(=O)C1CC2Cn3c(nc4cc(Cl)c(Cl)cc43)C2N1C (stereo unspecified)	u	23µM*	u	x	u	-19%
O=C(NCc1ccco1)C1CC(c2ccc(Cl)cc2)=NO1 (stereo unspecified)	13	-22%	-24%	u	u	-9%
COC(=O)c1c(SCC(=O)Nc2ccccc2C(F)(F)F)[nH]c2ccc(Cl)cc2c1=O	x	29µM*	x	x	21µM*	x
CCOc1cc(N2CCOCC2)c(OCC)cc1NC(=O)c1ccc(-n2ccnc2)c([N+](=O)[O-])c1	12	15µM*	-12%	u	-30%	-14%
CSc1nc(O)c(/C=C2\C=Nc3ccccc32)[nH]1	-13	u	2%	u	u	12%
